This note sets out measurements from PubChem BioAssay (NCI).

The panel holds about 83,000 compounds, 20% with a hit somewhere; the sample as a whole holds those more often.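 Method: cells in 96-well plates; compound added at one concentration; 48 h incubation; percent growth measured; values under 10 scored active.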 Unmarked numbers belong to inactive results. The source made the active and inactive calls.

The assay deals with HL-60(TB) leukemia. The assay can be described thus: NCI-60 one-dose screen, 48 h (100 = growth as untreated, 0 = no growth, -100 = all killed). Conditions: 10 µM unless noted.
With `O=C(N/N=C(\CS(=O)(=O)c1ccccc1)c1cc2ccccc2oc1=O)c1ccccc1`, the growth was 105%. The result for `CC(C)NC(=O)OCC#CCOC(=O)NC(C)C` reads 95.7%. The result for `C=C1CCC2C3(C)COC(c4c(OC)cccc4OC)OC3CCC2(C)C1C/C=C1/C(=O)OCC1O` (stereo not given) reads 29.4%; that for `CC1(C)CC[C@]23CC[C@]4(C)[C@H](CC[C@@H]5[C@@]6(C)C/C(=C/c7ccncc7)C(=O)C(C)(C)[C@@H]6CC[C@]54C)[C@H]2[C@H]1OC3=O`, 43% [100 µM]; that for `O=C(Nc1ccc(F)cc1F)c1cc(I)ccc1O`, -34.5% (active). For the compound `Cc1ccc(C(=O)N/N=C/c2ccc3c(c2)OCO3)cc1`, the growth is 90.4%.

Regarding `COc1ccc(C(=O)C(CN(C)C)c2ccccc2)cc1` (stereo not given), the growth was 3.71% (active). `O=C(CCCCCCSc1nc(-c2ccccc2)cc(-c2ccccc2)n1)NO`: the growth was -33.2% (active).

`c1ccc(Cn2cc3c(c2)-c2oncc2CC3)cc1`: the growth is 11.5%. Then `Oc1c(Br)cc(Br)c2ccc(Cn3cc(-c4ccc(C(F)(F)F)cc4)nn3)nc12`, with -5.83% (active); and `COc1ccc(-c2cc(=O)n(-c3nc4ccccc4[nH]3)[nH]2)cc1OC`, with 35.4%. The result for `N#Cc1nc(-c2ccccc2)oc1S(=O)(=O)NCC(c1ccc(Cl)cc1)N1CCCCC1` (stereo not given) reads 8.18% (active); that for `Cc1ccc(C(=O)NCCCNc2nccc(-n3ccc4cccnc43)n2)cc1`, 105%; that for `COc1ccc(/C=C/C(=O)Nc2ccc(-c3nc4ccc(F)cc4s3)cc2)cc1`, 91.4%. The result for `CC1CC=CCC1C1OCC(C)(C)CO1` (stereo not given) reads 91.8%; that for `COc1ccc(/C=C/C(=O)c2cc3c(N)c(C(=O)Nc4cccc5ccccc45)sc3nc2C)cc1`, 81.9%; that for `CC(N)C(Cc1ccccc1)c1ccc(Cl)cc1` (stereo not given), 66.5%. Regarding `O=[N+]([O-])c1ccc2[nH]c3nccc(NCc4cccc(Cl)c4)c3c2c1`, the growth was 82.9%. `COc1ccc(Cn2c(C(N)=O)cc3c2-c2nc(N)ncc2CCC3)cc1`: the growth is 121%.

On to `COc1cc(/C=N/NC(=O)c2cnn3c2NC(c2ccccc2)C3)cc(OC)c1OC` (stereo not given), for which the growth is 81.1%. In the case of `CSc1ncnc2c1ncn2C1CCCO1` (stereo not given), the growth was 99.9%.

With `COc1cc(NCCCCN=C(N)NC(N)=NC(C)C)c2ncccc2c1`, the growth is 55.9%. Then `Cc1ccc(-[n+]2c3cc(N)c(C)cc3nc3cc(C)c(Nc4ccccc4)cc32)cc1`, with -20.6% (active); and `CCN(CC)CCN1C(=O)c2c(c3c4ccccc4[nH]c3c3[nH]c4ccccc4c23)C1=O`, with 98.7%. As for `O=C1c2ccccc2-c2c1c1ccncc1c(=O)n2CCCn1ccnc1`, the growth is 35.7%.

Turning to `O=C(Nc1ccc(-c2ccnc(Nc3ccc(N4CCOCC4)cc3)n2)cc1)[C@@H]1CCCN1`, the growth was 39.8%. As for `CCOC(=O)/C(=C\c1ccccc1Cl)P(=O)(OCC)OCC`, the growth was 10.8%. With `CCN(CC)CCn1c2ccc(OC)cc2c2sc3cc(O)ccc3c(=O)c21`, the growth is 31%.

As to `O=C(C(=O)c1ccc2c(c1)OCO2)c1ccc2c(c1)OCO2`, the growth is 62.3%. Regarding `COc1ccc(C(C)c2cc(OC)c(OC)c(OC)c2)cc1` (stereo not given), the growth is -15.6% (active). Take `CC(=O)Nc1c(C)cc(C)cc1C`: the growth was 99.8%. With `O=C1/C(=C/c2ccc(C(F)(F)F)cc2)COc2ccc(O)c(O)c21`, the growth is -26.1% (active).

With `CN(C)CCNC(=O)c1ccc(-c2nc3ccc4[nH]ncc4c3c3c2C2CCC3C2)cc1` (stereo not given), the growth was -20.6% (active). `c1ccc([I+]c2ccccc2)cc1`: the growth was 52%. In the case of `N#Cc1ncc(Br)c(NC2CCCCCC2)n1`, the growth was 111%.

Consider `CC1=NN(c2ccc(S(=O)(=O)O)cc2)C(=O)C1N=Nc1ccc(-c2ccc(N=Nc3ccc(OS(=O)(=O)c4ccc(C)cc4)cc3)c(S(=O)(=O)O)c2)cc1` (stereo not given), for which the growth is 108%. In the case of `COc1ccc2c(c1)cn1c3ccc(O)cc3[nH]c(=O)c21`, the growth is -21.7% (active).

As for `COc1nc(N)nc2c1ncn2C1OC(CO)CC1O` (stereo not given), the growth is 98.9%. Consider `C=CCn1c(SCC(=O)Nc2ccc(C(=O)/C=C/c3cc(OC)c(OC)c(OC)c3)cc2)nnc1-c1cc(OC)c(OC)c(OC)c1`, for which the growth was 16.5%.

Consider `C=C(CNCCc1ccc(O)cc1)[C@@H]1CC[C@]2(COC3CCCCO3)CC[C@]3(C)[C@H](CC[C@@H]4[C@@]5(C)CCC(NCCO)C(C)(C)[C@@H]5CC[C@]43C)[C@@H]12` (stereo not given in full), for which the growth is -59.5% (active).
